KCNQ2 pot – potentiators of rat KCNQ2 potassium channel; actives 0.54% (n = 310,000); CHO-K1 KCNQ2, FluxOR thallium flux fluorescence; active compounds read high; B-score at 10 µM; O88943;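 active means fluorescence ratio B-score at least 3 SD of library B-scores, with initial fluorescence B-score within 3 of them, cut at about 5.3 in these data; same plate scores as AID 2156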;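 further: B-score of peak minus minimum over baseline fluorescence ratio after K+ and Tl+ stimulus; positive B-score means potentiation of KCNQ2 with more thallium influx and brighter signal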
Target sequence (O88943 whole entry, looked up): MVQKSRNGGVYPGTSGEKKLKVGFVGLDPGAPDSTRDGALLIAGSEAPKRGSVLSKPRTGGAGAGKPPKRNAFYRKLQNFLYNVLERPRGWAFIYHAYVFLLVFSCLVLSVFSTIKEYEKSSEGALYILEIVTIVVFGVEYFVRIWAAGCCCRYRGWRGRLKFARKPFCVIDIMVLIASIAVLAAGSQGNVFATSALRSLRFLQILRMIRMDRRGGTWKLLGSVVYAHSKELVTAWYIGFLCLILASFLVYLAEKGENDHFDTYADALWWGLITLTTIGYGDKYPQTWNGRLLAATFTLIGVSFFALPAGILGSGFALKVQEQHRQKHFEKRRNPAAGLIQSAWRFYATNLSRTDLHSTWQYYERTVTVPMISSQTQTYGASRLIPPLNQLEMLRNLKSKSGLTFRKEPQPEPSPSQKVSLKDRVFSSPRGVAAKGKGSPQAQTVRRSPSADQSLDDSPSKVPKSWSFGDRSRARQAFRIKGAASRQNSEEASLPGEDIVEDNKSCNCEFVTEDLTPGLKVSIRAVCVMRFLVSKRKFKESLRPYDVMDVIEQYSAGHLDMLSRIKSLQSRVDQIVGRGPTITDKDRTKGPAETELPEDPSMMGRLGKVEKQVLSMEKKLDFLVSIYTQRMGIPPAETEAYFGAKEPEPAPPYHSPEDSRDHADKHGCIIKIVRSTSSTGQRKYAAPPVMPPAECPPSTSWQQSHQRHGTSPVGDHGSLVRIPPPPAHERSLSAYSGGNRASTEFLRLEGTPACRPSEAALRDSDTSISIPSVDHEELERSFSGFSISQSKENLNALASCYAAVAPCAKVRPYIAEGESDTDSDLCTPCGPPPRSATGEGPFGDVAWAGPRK
KCNQ2 inh – KCNQ2 (rat) channel inhibition | B-score at 10 µM | actives 1.1% (n = 310,000) | CHO-K1 KCNQ2, FluxOR thallium flux, 20 min; active compounds read low;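 active means fluorescence ratio B-score at most minus 3 library SDs, with starting brightness B-score within 2 library SDs, cut at about -5.5 in these data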
Large screens that a line does not name were inactive. In the library only some 1.6% were active in any assay of this set; here they are far more common.

O=C(NCCNC(=O)c1ccc([N+](=O)[O-])cc1)c1ccncc1	none (no result: KCNQ2 pot)
CN(C)c1nc(SCC(=O)Nc2ccccc2)nc(N2CCOCC2)n1	KCNQ2 pot 6.4
CCc1ccc(CN2CCC(n3nccc3NC(=O)C3CCCC3)CC2)cc1	none
Cc1cccn2c(CN3CCCN(C=O)CC3)c(C(=O)N(C)CCc3ccccc3)nc12	none
O=C(NCc1ccco1)c1ccc(Cn2c(=O)c3ccccc3n(Cc3ccc(Cl)cc3)c2=O)cc1	KCNQ2 inh -6.53
COc1ccc(-c2csc3ncnc(N4CCN(S(=O)(=O)c5ccc(Cl)s5)CC4)c23)cc1	KCNQ2 inh -7.55
O=C(CNC(=O)c1ccc(Cl)c([N+](=O)[O-])c1)OCN1C(=O)c2ccccc2C1=O	none (no result: KCNQ2 pot)
O=C(NCCc1cn2ccccc2n1)c1cc(COc2ccc3ncccc3c2)on1	KCNQ2 inh -6
CCCn1c(=O)c(C(=O)NCCc2ccc(Cl)cc2)c(O)c2ccccc21	KCNQ2 inh -5.6
COC(=O)N(NC(=O)C(O)(c1ccccc1)c1ccccc1)c1ccc(C)cc1	KCNQ2 inh -5.9
CCOC(=O)c1c(NC(=S)NCCc2ccccc2)sc2c1CC(C(C)C)OC2 (stereo not given)	KCNQ2 pot 7.5
Cc1cc(C)c(C(=O)COC(=O)c2cc([N+](=O)[O-])ccc2N2CCOCC2)cc1C	none (no result: KCNQ2 pot)
O=C(c1cc(-c2ccc(Cl)s2)nc2ccccc12)N1CCCC1	none
Cc1ccc(C)c(N=Cc2c(O)c3ccccc3oc2=O)c1	none
CC1CCN(c2ccc(NC(=S)NC(=O)c3ccco3)cc2)CC1	none
CCCN1CCN(C(=O)C(NC(=O)c2ccco2)C(C)C)CC1 (stereo not given)	none (no result: KCNQ2 pot)
CCOC(=O)CN1C(=O)N[C@@H](c2cccc(F)c2)C(C(C)=O)=C1C	none (no result: KCNQ2 pot)
O=C1NC2(Nc3ccccc31)C(=O)Nc1ccccc12 (stereo not given)	none
Cc1ccc(S(=O)(=O)c2c(C)nn(C(C)(C)C)c2OC(=O)CC(C)C)cc1	KCNQ2 inh -7.6
CC1(C)C[C@H](O)[C@@]23C[C@@H](OC2=O)[C@]2(C)C(=CCC4[C@@]5(C)CC[C@H](O)C(C)(C)C5CC[C@]42C)[C@@H]3C1 (stereo not given in full)	none
Cc1ccccc1C(=O)NNC(=S)NC(=O)c1ccc(Cl)cc1Cl	none
Cc1cccc(-c2nc(NCCCN3CCOCC3)c3ccccc3n2)c1	KCNQ2 inh -5.9
CCOC(=O)c1c(NC(=O)C(Sc2ccccc2)c2ccccc2)sc(C(=O)N(C)C)c1C (stereo not given)	KCNQ2 inh -5.8
CN1/C(=C\C(=O)Nc2ccc(Br)cc2)C(C)(C)c2ccccc21	none (no result: KCNQ2 pot)
Cc1ccc(-c2nnnn2-c2ccccc2C(=O)O)cc1	none (no result: KCNQ2 pot)
COc1ccc(CCNc2ncnc3cc(OC)c(OC)cc23)cc1OC	none
COc1ccc(Cl)cc1NC(=O)CN(C1CCCCC1)S(C)(=O)=O	KCNQ2 inh -5.9
Cc1ccc2nccc(C(=O)N3CCCC(Nc4ccc(F)cc4)C3)c2c1 (stereo not given)	none (no result: KCNQ2 pot)
O=S(=O)(c1ccc(Oc2ccc(Cl)cc2)c(S(=O)(=O)N2CCCCC2)c1)N1CCCCC1	KCNQ2 inh -7.2
CC1CCCCC12NC(=O)N(CC(=O)NC1CCCc3ccccc31)C2=O (stereo not given)	none (no result: KCNQ2 pot)
Cc1nc(CSc2ccc(Cl)cc2)cc(NCc2ccccc2)n1	KCNQ2 inh -5.7
Cc1ccc(C(C)(C)C)c(OCCCn2ccnc2)c1	none (no result: KCNQ2 pot)
O=C(N/N=C/c1cccc([N+](=O)[O-])c1)c1cc[n+](CCO)cc1	none
Cc1ccccc1CN1CCC(n2nccc2NC(=O)CCCc2ccccc2)CC1	none
C#CCCOC(=O)N1C2=NC(C(=O)OC)=C(C(=O)OC)[C@@H]3N(Cc4ccccc4)c4ccccc4[C@]23C[C@H]1C(=O)OC	none
O=C(COc1ccc(Cl)cc1)NCCSCc1cccc(Cl)c1	KCNQ2 inh -7.5
CCOC(=O)c1nnc(-c2ccc(C)cc2)nc1Oc1ccc(Cl)cc1Cl	KCNQ2 inh -6
O=C(Cc1ccc(Br)cc1)N/N=C/c1cccnc1	none
CC(C)CCOP(=O)(c1ccc(N(C)C)cc1)C(O)c1c(Cl)cccc1Cl (stereo not given)	KCNQ2 inh -5.6
CC(C)[C@H]1COCCS(=O)(=O)N1Cc1cccc(Cl)c1	none
O=C(COC(=O)CNS(=O)(=O)c1c(Cl)cccc1Cl)Nc1cccnc1Cl	none
CCn1c(COc2cccc(OC)c2)nnc1SCC(=O)Nc1cc(OC)ccc1OC	none (no result: KCNQ2 pot)
CC1CN(C(=O)CCCN2C(=O)c3ccccc3C2=O)CC(C)O1 (stereo not given)	none (no result: KCNQ2 pot)
COC(=O)CCN(C(=O)c1cccc([N+](=O)[O-])c1)c1ccccn1	none
CC(C)(C)c1ccc(S(=O)(=O)NCCc2ccncc2)cc1	none (no result: KCNQ2 pot)
COc1ccccc1CNCc1cc(OC)c(OC)cc1OC	none
c1ccc(Cc2cc[n+](Cc3ccccn3)cc2)cc1	none (no result: KCNQ2 pot)
Cc1ccc(C(c2cc(Br)ccc2O)N2CCSCC2)cc1 (stereo not given)	KCNQ2 inh -5.83
CC1CCN(C(=O)CSc2ccc(-c3ccc(F)cc3)nn2)CC1	none
CC1(C)CCc2cc(CN3CCN(c4ccccn4)CC3)ccc2O1	none
CCNC1CCS(=O)(=O)C1 (stereo not given)	none (no result: KCNQ2 pot)
Cc1ccc(N=Nc2ccc(O)c3ncccc23)cc1C	none
O=C(Oc1ccc(Cl)c2cccnc12)C12CC3CC(CC(C3)C1)C2	none (no result: KCNQ2 pot)
CCOC(=O)C1=NN(C(=O)c2ccc(OC)cc2)C(O)(c2ccc(Cl)cc2)C1 (stereo not given)	KCNQ2 pot 16
COc1cccc(CNC(=O)CCC2CCCN(Cc3ccc4c(c3)CCO4)C2)c1 (stereo not given)	none
CCc1cccc(CC)c1NC(=O)c1ccccc1CCc1ccccc1	KCNQ2 inh -6.1
O=C(c1nc2ccc(Cl)cn2c1CNCC[C@@H]1C[C@@H]2C=C[C@H]1C2)N1CCCCCCC1	KCNQ2 inh -5.8
CC1C/C(=N/Nc2nc3ccccc3[nH]2)CC(C)(C)C1 (stereo not given)	none
O=C(O)CC(CC(=O)NCC(O)c1ccccc1)c1ccccc1 (stereo not given)	none
CCOc1cc(NC(=S)Nc2ccccc2OC)c(OCC)cc1NC(=O)c1ccccc1C	KCNQ2 inh -5.7
COc1ccccc1-c1ccc(SCc2ccc([N+](=O)[O-])cc2)nn1	none (no result: KCNQ2 pot)
CCOc1ccc(N(CC(=O)NC2CCC(C)CC2)S(=O)(=O)c2c(C)noc2C)cc1 (stereo not given)	none
COc1ccc(NC(=O)CC2CCCC2)cc1OC	none (no result: KCNQ2 pot)
CCOC(=O)c1c(NC(=O)C2c3ccccc3Oc3ccccc32)sc(C(C)=O)c1C	KCNQ2 inh -5.7
Cc1cc(C)n(C(C)Sc2ccccc2)n1 (stereo not given)	none
COc1ccc(-c2cn[nH]c2-c2ccc(O)cc2O)cc1	none (no result: KCNQ2 pot)
Cc1ccsc1C(=O)N1CCCC(N2CCN(c3cccc(Cl)c3)CC2)C1 (stereo not given)	KCNQ2 inh -7.12
CC(=O)n1cc(Nc2ccc([N+](=O)[O-])cc2)c2ccccc21	none
CC(=O)Nc1ccc(OCC(O)Cn2nc(C)c(C)c2C)cc1 (stereo not given)	none (no result: KCNQ2 pot)
O=C(CCC(=O)N1CCN(S(=O)(=O)c2ccc(Cl)cc2)CC1)NC1CCCc2ccccc21 (stereo not given)	KCNQ2 inh -7.1
CS(=O)(=O)N1CCN(c2ccc(NC(=O)c3ccccc3)cc2)CC1	none (no result: KCNQ2 pot)
O=C1C(Cl)=C(NCCN2CCCCC2)C(=O)c2ccccc21	KCNQ2 inh -5.8

Screening results from PubChem BioAssay.
